Results reported in PubChem BioAssay AID493191 (Broad Institute, 2011).
About 330 (25%) of roughly 1,300 compounds were called active. The rule behind the calls is not given here. These entries were drawn from the full list. Entries with a potency or affinity are not part of this list.

assay: growth inhibition of MALME3 cells – cell-based, CellTiter-Glo, cherry-picked, orthogonal assay for MITF inhibitor project, dose response (AID 493191); settings: MALME3 melanoma viability, CellTiter-Glo luminescence, 24 h; series mostly up to 35 µM; activity change, negative = inhibition: at the top concentration

Row | SMILES | activity change, negative = inhibition
1 | c1ccc(-c2cn3nc4c(nc3n2)CCCC4)cc1 | -27.3% (inactive)
2 | O=S1(=O)CCC(NC(=S)SCc2ccccc2Br)C1 (stereo unspecified) | -16% (inactive)
3 | COc1cccc(-c2nnc3sc(-c4cccs4)nn23)c1 | 13.5% (inactive)
4 | COCC(C)Nc1ncnc2c1cnn2-c1ccc(Cl)cc1 (stereo unspecified) | 10.2% (inactive)
5 | Nc1ccccc1SC1CC(=O)N(c2ccc3c(c2)OCCO3)C1=O (stereo unspecified) | 4.99% (inactive)
6 | Cc1ccc2nc(NC(=O)c3ccc(Br)o3)sc2c1 | -5.82% (inactive)
7 | COC(=O)CSC1=C(C#N)C(=O)NC(c2ccccc2)S1 (stereo unspecified) | -22.9% (inactive)
8 | Cc1ccc(OCCNCc2ccccc2)c(C)c1 | 7.74% (inactive)
9 | CC(C)(C)c1ccc(OCCn2ccccc2=O)cc1 | -0.875% (inactive)
10 | Cc1ccc2nc3cc([N+](=O)[O-])cc([N+](=O)[O-])c3cc2c1 | 2.33% (inactive)
11 | NC(=O)c1cc([N+](=O)[O-])ccc1NCc1ccc(N)cc1 | 15.2% (inactive)
12 | CC(=O)N/C(N)=N/c1nc2cc(C)ccc2o1 | -0.336% (inactive)
13 | CCn1nccc1C(=O)Nc1ccc(C)c(C)c1 | -11.8% (inactive)
14 | Cc1ccc(NC(=O)c2cnc3ccccc3n2)cc1C | -1.88% (inactive)
15 | CC(C)=CCc1c(O)ccc2c1OC(c1ccc(O)c(O)c1)CC2=O (stereo unspecified) | 3.9% (inactive)
16 | Cc1c(OCC(=O)NC2CC(C)(C)NC(C)(C)C2)ccc2c1oc(=O)c1ccccc12 | -54.9% (inactive)
17 | COc1cc(SC)ccc1C(=O)NCCOc1ccccc1Cl | 2.19% (inactive)
18 | CC1CCN(CC2C(=O)O[C@@H]3C[C@@]4(C)CCC[C@H](C)C4=C[C@H]23)CC(C)(C)C1 (stereo partly specified) | -19% (inactive)
19 | CCOc1ccccc1NC(=O)C(=O)N/N=C/c1cc(Br)ccc1O | -22.8% (inactive)
20 | COc1ccc(C(=O)N/N=C/c2cc(Br)ccc2O)cc1OC | -22.8% (inactive)
21 | COc1ccc(CCn2c(=S)[nH]c3cc(C(=O)NCc4ccco4)ccc3c2=O)cc1OC | -24.1% (inactive)
